SMN2 splice enh: increases expression of the SMN2 splice variant; HEK293 SMN2-luciferase splicing reporter, luminescence, 30-36 h; 2.8% of 210,000 active; Potency, µM (doses to about 46.1 µM), without a hit: at the top dose activity change, positive = activation, usual class: activators; also: % of control where 0% means no effect; nearly all actives have a fitted effect of over 55% in size
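qHTS luciferase splicing reporter: luminescence rises when SMN2 exon 7 is included in transfected HEK293 cells. Compound exposure lasted 30-36 h at 37C, with 4.5 mM final sodium butyrate as control, followed by a ONE-Glo read.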
ELG1 genotoxic: induces genotoxicity in HEK293T cells with luciferase-tagged ELG1; HEK293T ELG1-luciferase reporter, luminescence, 16 h; Potency, µM (doses to about 46 µM), for inactives: at the top dose activity change, positive = activation, actives largely listed as activators; 1.3% of 330,000 active; also: % of control where 0% means no effect; nearly all actives have a fitted effect of over 60% in size
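Luminescence read-out: rising ELG1-luciferase signal, reflecting elevated ELG1 protein under genetic stress, flags genotoxic compounds. Cells were treated for 16 hr at 37 °C before ONE-Glo detection.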
FLuc counter: counter-screen for miR-21 project: firefly luciferase inhibitors or activators | Potency, µM (titrated, usually from 57.5 µM), inactives show at the top dose activity change, negative = inhibition, hits mostly inhibitors | purified FLuc, Km substrates, luminescence inhibition | 6.9% of 360,000 active;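 also: plate controls were vehicle for no effect and reference inhibitor for full effect; nearly all actives have a fitted effect of over 55% in size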
Target sequence (P08659 whole entry, looked up): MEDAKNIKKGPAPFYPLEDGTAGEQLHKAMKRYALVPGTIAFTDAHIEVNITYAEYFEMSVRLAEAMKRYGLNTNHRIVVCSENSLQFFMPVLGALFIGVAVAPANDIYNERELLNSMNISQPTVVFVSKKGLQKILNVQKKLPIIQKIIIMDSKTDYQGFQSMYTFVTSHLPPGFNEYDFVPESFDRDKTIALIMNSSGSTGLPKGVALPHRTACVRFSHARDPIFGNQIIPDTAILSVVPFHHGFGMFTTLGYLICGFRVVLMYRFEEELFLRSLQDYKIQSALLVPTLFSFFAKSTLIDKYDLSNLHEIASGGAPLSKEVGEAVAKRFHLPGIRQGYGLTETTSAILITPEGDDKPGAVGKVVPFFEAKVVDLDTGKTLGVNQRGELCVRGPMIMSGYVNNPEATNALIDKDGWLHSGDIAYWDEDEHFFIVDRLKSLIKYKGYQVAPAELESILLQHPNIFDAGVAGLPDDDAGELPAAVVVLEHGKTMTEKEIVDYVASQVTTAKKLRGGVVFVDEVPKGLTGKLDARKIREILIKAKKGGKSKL
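Purified P. pyralis luciferase (10nM final) with 10uM D-luciferin and 10uM ATP (Km levels) in 50mM Tris acetate pH 7.5, 10mM Mg acetate, 0.01% Tween-20, 0.05% BSA; qHTS 6-point titration, ~60 µM downward; luminescence read.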
Rab9 promoter act: Rab9 promoter activation | Huh7 Rab9 promoter-luciferase reporter, luminescence, 24 h | 2.8% of 320,000 active | Potency, µM (highest dose often 9.22 µM), without a hit: at the highest dose activation, negative = inhibition, most hits filed as activators; also: % of control where 0% means no effect; nearly all actives have a fitted effect of over 60% in size
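Cells were plated at 1500 per well in reduced-serum medium with 10% FBS and left 2 h. Compound in DMSO was then added for 24 h at 37 °C. Reporter signal was read by luminescence after 10 min with luciferase detection reagent.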
NPC1 prom act: activators of NPC1 promoter; Huh7 NPC1 promoter luciferase reporter, 24 h; 2.4% of 320,000 active; Potency, µM (titrated, usually from 9.22 µM), inactives show at the top dose activation, most hits filed as activators; also: % of control where 0% means no effect; nearly all actives have a fitted effect of over 60% in size
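Compounds in DMSO were transferred onto Huh7 NPC1-luciferase reporter cells pre-incubated 2 h; after 24 h at 37 °C, Amplite reagent was dispensed and luminescence recorded 10 min later.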
KinaseGlo FLuc: blocks Kinase-Glo luciferase, a counter-screen artifact. Q27757. Kinase-Glo luciferase, ATP luminescence, 8 min. Potency, µM (series often up to 38.3 µM), inactives show at the top dose activity change, negative = inhibition, hits mostly inhibitors. 0.28% of 200,000 active. AID 1379; also: % is scaled to controls: 0 for no effect and ±100 for the full control effect; nearly all actives have a fitted effect of over 60% in size
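Light output from Kinase-Glo luciferase with luciferin and 10 uM ATP in 50 mM imidazole pH 7.2, KCl, MgCl2, Tween 20, BSA; compound pin-delivered, 8-min ambient incubation, then luminescence read.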
* marks the source's active call; other numbers are inactive results; ? = inconclusive; . = no result given; [ ] = dose if it differs, or a comment. Sampled rows, rich in hits. Any-hit rate of the full collection: about 7.3%. Calls follow the shape of the dose curve; as a rule, active = well fitted curve in the direction sought with a large enough effect; inconclusive = small, poorly fitted or top-dose-only effect, or another doubt; inactive = no such curve, though single readings can be large; an effect the other way counts as inactive or inconclusive. Potency is read from the fitted curve at half-maximal effect.

SMILES	SMN2 splice enh	ELG1 genotoxic	FLuc counter	Rab9 promoter act	NPC1 prom act	KinaseGlo FLuc
O=C(O)c1c(F)c(F)cc2ccccc12	-1%	0%	-6%	1%	4%	5%
O=C(NC1=NCCS1)c1cc2ccccc2o1	4µM*	2.3µM*	1.2µM*	0.35µM*	0.32µM*	?
O=C(COc1ccc2ccc(=O)oc2c1)Nc1nccs1	.	?	15µM*	2.8µM*	2.2µM*	.
Cc1ccccc1CCNC(=O)c1ccc(Cn2c(=O)c3cccn3c3cccnc32)cc1	.	.	-1%	.	.	.
O=C(NCCC1=CCCCC1)C1CCN(S(=O)(=O)c2cnc[nH]2)CC1	19%	0%	4%	-1%	1%	2%
N#CCSc1nnc(-c2c[nH]c3ccccc23)o1	.	4%	-2%	-2%	-2%	.
Cc1ccc(N=Nc2ccc(O)c(/C=N\NC(=O)c3ccc(N)cc3)c2)cc1C	15%	?	?	2.8µM*	1.4µM*	-3%
N/C(=N\OC(=O)c1ccc2ccccc2c1)c1ccc(Br)cc1	?	-1%	-19%	16%	17%	-1%
Cc1ccc(S(=O)(=O)NCc2cccnc2)c(C)c1	.	-7%	-1%	4%	2%	.
CCc1ccc(O)c(-c2cc(C(=O)Nc3cccnc3)[nH]n2)c1	.	?	11µM*	2.2µM*	1.6µM*	.
O=C1c2ccccc2C(=O)c2cc(NC(=O)C3CC3)ccc21	11µM*	?	?	2.2µM*	2.5µM*	-5%
Cc1ccc(NC(=O)COC(=O)Cn2c(C)csc2=O)cc1C	7%	-2%	-11%	0%	1%	0%
COc1ccc(-n2nc(C(=O)NCC(=O)NCCCN3CCCCCC3)c3ccccc3c2=O)cc1Cl	-59%	-2%	4%	-3%	-6%	-1%
O=C(Cn1cc([N+](=O)[O-])cn1)Nc1nccs1	.	3%	0%	-8%	-5%	-2%
Cc1cccc(OCc2cc(-c3ccccc3)no2)c1C	.	?	12µM*	?	?	.
O=C1CCC/C(=N/NC(=O)c2sc3ccccc3c2Cl)C1	.	12%	15µM*	?	?	.
Cc1nc2ccc(NS(=O)(=O)c3ccccc3Cl)cc2s1	.	3%	-3%	-7%	-10%	.
COc1ccc(NC(=O)Nc2nccs2)cc1	14µM*	?	6.7µM*	21%	5%	-15%
O=C(Nc1ccc2cccnc2c1)c1ccc(Br)cc1	.	10%	19µM*	7%	16%	.
Cc1cccc(-n2c(O)cnc2Nc2nc(C)cc(C)n2)c1	-10%	1%	-1%	10%	-1%	0%
COc1ccc(C2=NN(C)C(=NCc3ccccc3)SC2)cc1	-26%	-1%	?	0%	0%	0%
O=c1c(N2CCCCC2)csc2ccc(F)cc12	.	.	6µM*	.	.	.
Cc1ccccc1C(=O)O/N=C1\CCS(=O)(=O)c2sccc21	16%	12µM*	0.6µM*	?	?	1%
O=C(Cn1nnc2c(cnn2-c2ccccc2)c1=O)N1CCN(c2ccccc2F)CC1	8%	0%	3%	18%	10%	-1%
C=CCNC(=O)C1CC(=O)N(c2ccc(OCC(=O)N3CCCC3)cc2)C1 (stereo not drawn)	.	2%	1%	-5%	-6%	.
SMILES	SMN2 splice enh	ELG1 genotoxic	FLuc counter	Rab9 promoter act	NPC1 prom act	KinaseGlo FLuc
COC(=O)c1sccc1-c1ccc(C(N)=O)o1	6%	1%	-3%	-13%	0%	-2%
CS(=O)(=O)N(Cc1ccccc1Cl)c1ccc(C(=O)N2CCCC2)cc1	.	0%	2%	0%	-3%	.
N/C(=N/OC(=O)c1ccccc1F)c1nonc1N	11%	13%	4.8µM*	-2%	13%	11µM*
O=C(Nc1cnc2ccccc2c1)c1ccco1	14µM*	?	7.6µM*	0.63µM*	1.4µM*	-14%
CC(C)(C)C1CCc2c(sc(NC(=O)c3cccs3)c2C(N)=O)C1 (stereo not drawn)	-21%	?	0.54µM*	4µM*	?	-6%
Cc1cc(C(=O)COC(=O)c2ccc(Cl)c(S(N)(=O)=O)c2)c(C)n1C1CC1	.	15%	4.8µM*	1.8µM*	4µM*	.
COC(=O)Cc1c(C)c2ccc(OC(=O)c3ccccc3)cc2oc1=O	15%	0%	15µM*	0%	-3%	-9%
CC(C)CC(=O)Nc1ccc2oc(-c3ccncc3)nc2c1	4%	14%	15µM*	?	?	0%
CC1=C/C(=C(\c2cc(C)c(O)c(Br)c2)c2ccccc2S(=O)(=O)O)C=C(Br)C1=O	.	-25%	9.5µM*	-13%	-9%	.
CCN(CC)c1ccc(/C=C2/SC(=O)N(C(C)C)C2=O)o1	21%	-13%	21µM*	24%	26%	-1%
CCOC1=NN(c2ncc(C(F)(F)F)cc2Cl)C(=O)C1	26%	0%	-2%	-7%	-1%	-4%
O=C(O)CCCC(=O)Nc1cccc(-c2nc3ccccc3[nH]2)c1	-3%	0%	12µM*	1%	-2%	1%
Cc1ccc2nc(NC(=O)C3CCCN(S(=O)(=O)c4cccnc4)C3)sc2c1 (stereo not drawn)	-27%	-1%	-9%	0%	-1%	1%
Oc1ccc(C2=NNC(=NCc3ccc4c(c3)OCO4)SC2)c(O)c1	28%	?	?	-19%	-24%	0%
COc1ccc(-c2nc3n(n2)C(c2ccc(O)cc2)C(C(=O)Nc2cccnc2)=C(C)N3)cc1OC (stereo not drawn)	-10%	.	-13%	.	.	.
CCN(CC)CC(=O)Nn1c(C)nc2c(ncn2-c2ccccc2)c1=O	.	-2%	-1%	-7%	1%	.
Cc1ccc(NC(=O)CO/N=C/c2ccc(N(C)C)cc2)cc1	-17%	6%	15µM*	0%	8%	1%
O=C(c1ccccc1)c1ccc(N2CCNCC2)cc1	10%	?	?	28%	16%	-1%
CC(C)/C=C1\CC/C(=C\c2ccc(N(C)C)cc2)C1=O	?	9.2µM*	0.95µM*	?	3.5µM*	-1%
Cc1ccc(C(=O)Nc2cnc3sc(C)nn3c2=O)cc1	13µM*	?	-6%[2.3 µM]	?	?	-4%
Cc1ccc(Cl)cc1-n1ncc2c(N3CCCCCC3)ncnc21	.	.	-13%	.	.	.
